# Results as given in paper PMC4336329 (PLoS ONE, 2015).
# The campaign covered roughly 310,000 compounds. About 14,000 (4.5%) showed an effect of 50% or more. Effects have a minus sign here. What follows is part of a selection rich in strong results, with near analogues and random picks from the rest.
# Molecular target: human ether-à-go-go-related gene (hERG) potassium channel (human, UniProt Q12809)
# Test: primary screen, population patch clamp on CHO cells stably expressing hERG; higher = less effect of the substance
# 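Also: peak tail current of the secondary pulse compared with the same well before compound.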
# Sequence of human ether-à-go-go-related gene (hERG) potassium channel (Q12809 whole entry, looked up): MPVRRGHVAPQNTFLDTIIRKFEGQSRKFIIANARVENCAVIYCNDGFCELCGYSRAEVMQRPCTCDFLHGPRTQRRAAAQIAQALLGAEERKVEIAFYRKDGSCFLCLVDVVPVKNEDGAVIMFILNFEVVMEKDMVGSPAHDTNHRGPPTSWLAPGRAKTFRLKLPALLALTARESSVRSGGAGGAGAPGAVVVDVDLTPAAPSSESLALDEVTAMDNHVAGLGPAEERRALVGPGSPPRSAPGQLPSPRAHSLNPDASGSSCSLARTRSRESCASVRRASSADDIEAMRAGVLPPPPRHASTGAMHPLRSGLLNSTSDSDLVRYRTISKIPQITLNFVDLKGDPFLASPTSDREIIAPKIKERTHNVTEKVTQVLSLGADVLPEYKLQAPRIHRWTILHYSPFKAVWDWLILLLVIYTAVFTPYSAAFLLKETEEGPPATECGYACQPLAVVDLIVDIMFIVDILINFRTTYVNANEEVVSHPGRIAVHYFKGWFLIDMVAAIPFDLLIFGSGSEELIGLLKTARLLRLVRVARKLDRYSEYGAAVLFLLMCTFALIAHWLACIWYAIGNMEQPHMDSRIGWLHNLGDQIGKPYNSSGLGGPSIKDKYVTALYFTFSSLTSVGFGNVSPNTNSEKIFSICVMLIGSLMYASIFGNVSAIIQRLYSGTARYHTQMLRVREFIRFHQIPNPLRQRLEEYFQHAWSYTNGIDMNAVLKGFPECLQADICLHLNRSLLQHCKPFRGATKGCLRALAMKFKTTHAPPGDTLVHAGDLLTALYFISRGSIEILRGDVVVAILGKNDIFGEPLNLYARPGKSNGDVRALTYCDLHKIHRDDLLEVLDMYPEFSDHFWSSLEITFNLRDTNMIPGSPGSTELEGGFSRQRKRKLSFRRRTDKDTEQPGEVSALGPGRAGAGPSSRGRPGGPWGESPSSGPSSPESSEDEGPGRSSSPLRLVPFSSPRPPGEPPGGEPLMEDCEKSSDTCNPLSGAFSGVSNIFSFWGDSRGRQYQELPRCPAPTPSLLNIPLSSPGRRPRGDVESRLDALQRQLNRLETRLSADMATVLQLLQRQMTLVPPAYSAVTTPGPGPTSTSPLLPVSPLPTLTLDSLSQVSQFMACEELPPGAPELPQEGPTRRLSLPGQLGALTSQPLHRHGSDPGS
row,SMILES,"hERG current change (%, negative = inhibition) at 10uM [%]"
1,CCOCc1cc(CN2CCCC(CNC(=O)c3ccco3)C2)ccc1OC (stereo not shown),-48.3
2,COC(=O)c1cc(C(=O)N2CCN(c3ncccn3)CC2)cc([N+](=O)[O-])c1,-5.19
3,COC(=O)c1ccccc1NC(=O)Nc1ccc(Cl)cn1,-3.82
4,Cc1onc(-c2ccccc2)c1NC(=O)N(CCC(=O)O)Cc1ccccc1,2.16
5,O=C(NC(=S)NCCO)c1sc2ccccc2c1Cl,-0.142
6,COc1ccc(NC(=O)N(CCO)Cc2cc3c(C)cc(C)cc3[nH]c2=O)cc1,-15.3
7,CCOC(=O)[C@@H]1[C@H]2COc3ccccc3[C@H]2N2C(=O)N(c3ccc(C)cc3)C(=O)[C@]12C,-1.42
8,CN1CCN(c2ccccc2NC(=O)c2ccc(OCc3ccccc3)cc2)CC1,-41.9
9,O=c1ccc(-c2ccc(S(=O)(=O)Nc3cccc(Br)c3)o2)n[nH]1,14.8
10,CCCCN(CC)Cc1ccc(CNC(=S)Nc2ccc(C)cc2Cl)o1,-32.1
11,Cn1nc(-c2ccc(Cl)cc2)c2cc(C(=O)NCCCN3CCOCC3)sc21,-13.1
12,O=C(OCc1ccccc1)/C(=C/c1cccc(Br)c1)NC(=O)c1ccco1,-52.5
13,O=c1c2ccc([N+](=O)[O-])cc2ncn1CCOc1ccccc1,-8.16
14,CC(Nc1ncnc2ccccc12)c1ccccc1 (stereo not shown),5.95
15,CCOC(=O)c1[nH]c2ccc(F)cc2c1NC(=O)CCN1CCSCC1,-22
16,CCCCCn1c(SCCC(C)C)nc2c1c(=O)[nH]c(=O)n2C,-11.9
17,O=C(c1ccc2ccccc2c1)N1CCN(c2ccc([N+](=O)[O-])c(N3CCOCC3)c2)CC1,-18.8
18,O=C(NCc1ccc(Cl)c(Cl)c1)c1ccc2c(c1)OCO2,-10.7
19,Cc1ccc(Cn2c(NS(=O)(=O)c3ccccc3)nc3ccccc32)cc1,21.3
20,CN1CCN(C(CNS(=O)(=O)c2ccc(Br)cc2)c2ccc3c(c2)OCO3)CC1 (stereo not shown),-79.8
21,CCOc1ccccc1C(=O)Nc1cc(C)ccc1NC(=O)c1ccco1,-75.3
22,COc1ccc(NC(=S)N(CCCN2CCCC(C)C2)Cc2cccs2)cc1 (stereo not shown),-68.9

row,SMILES,"hERG current change (%, negative = inhibition) at 10uM [%]"
1,Cc1c(C(c2ccc(F)cc2)c2c(O)c3ccccc3oc2=O)c(=O)n(-c2ccccc2)n1C (stereo not shown),-20.9
2,CCCC(c1nnnn1C1CCCCC1)N1CCN(C2CCCC2)CC1.Cl (stereo not shown),-46.4
3,COc1ccc(OCC(=O)Nc2cccc(-c3nc4ccccc4[nH]3)c2)cc1,-55.9
4,Cc1ccc(N2CC(C(=O)Nc3ccc(S(=O)(=O)Nc4nccc(C)n4)cc3)CC2=O)cc1 (stereo not shown),3.17
5,COC(=O)C1=C(C(=O)OC)[C@@H]2N(Cc3ccccc3)c3ccccc3[C@@]23C[C@@H](C(=O)OC)N(C(=O)NC(C)(C)C)C3=N1,-11.7
6,CC(=O)Nc1ccc(Nc2ccc3c4c(cc(=O)n3C)-c3ccccc3C(=O)c24)cc1,9.74
7,Cn1c(=O)n(CCCO)c(=O)c2c1nc1n2CCCN1Cc1ccccc1,-9.65
8,Cc1ccc(N(CC(=O)N/N=C/c2cccs2)S(C)(=O)=O)cc1,-3.64
9,Cc1cccc(CCN(Cc2cc3cccc(C)c3[nH]c2=O)C(=O)N2CCOCC2)c1,-29.4
10,O=C(NCC(c1cccnc1)N1CCN(c2ccc(F)cc2)CC1)c1ccco1 (stereo not shown),-47.7
11,C=CCn1cnc2scc(-c3ccc(C)cc3)c2c1=O,-10.4
12,Cc1cccc(C)c1NC(=O)NNC(=O)c1cc(C(C)(C)C)nn1Cc1ccccc1,0.818
13,CSc1nc(-c2ccccc2)c(C#N)c(=O)[nH]1,-5.88
14,CCOc1ccc(CCNC(=O)C2CCN(c3nn4c(=O)cc(C)nc4s3)CC2)cc1OCC,-8.23
15,N=c1c(C(=O)NCCc2ccccc2)cc2c(=O)n3ccccc3nc2n1CC1CCCO1 (stereo not shown),-90.7
16,CC1CCCCN1Cc1ccc(N)cc1 (stereo not shown),12.7
17,Cn1c(SCC(=O)O)nc2sc3c(c2c1=O)CCC3,30.3
18,Cc1cccc(C)c1OCC(O)CN1CCC(CN2C(=O)c3cccc4cccc(c34)C2=O)CC1.Cl (stereo not shown),-76.2
19,COCCOc1ccc(C(F)(F)F)cc1NC(=O)c1ccc(C)cc1,-0.151
20,CCOC(=O)NC(N(O)c1cccc(Cl)c1)C(Cl)(Cl)Cl (stereo not shown),-74.2
21,CCN(CC)c1nc2ccccc2n2cnnc12,-16.4
22,COc1cc(CN2CCCCCC2)cc(OC)c1OC.O=C(O)C(=O)O,13.8

row,SMILES,"hERG current change (%, negative = inhibition) at 10uM [%]"
1,CC(=O)c1cc(F)c(N2CCN(C(=O)c3ccco3)CC2)cc1C,-18.5
2,CN(C)S(=O)(=O)N1CCCC(C(=O)c2ccc(-c3ccccc3)c(F)c2)C1 (stereo not shown),7.39
3,CC1(C)C(/C=C/C=C/C=C/C=C2\N(CCCCS(=O)(=O)[O-])c3ccc4ccccc4c3C2(C)C)=[N+](CCCCS(=O)(=O)[O-])c2ccc3ccccc3c21.[Na+],-15.5
4,CCCCn1c(CN2CCN(C(=O)OCC)CC2)nc2c1c(=O)n(C)c(=O)n2C,-18.1
5,N#Cc1ccc(CN2CCN(CC(=O)NCCc3ccc(Cl)cc3Cl)CC2)cc1,-68.8
6,O=C(Nc1ccc(CN2CCOCC2)cc1)c1cc(Cl)ccc1Cl,0.807
7,N/C(=N\OC(=O)CCC1CCCC1)c1cccc([N+](=O)[O-])c1,-70.4
8,Cc1cc(C)c(C#N)c(SCc2ccccc2)n1,11.2
9,Cc1cccc(C(=O)Oc2ccccc2/C=N/NC(=O)c2ccc(NC(=O)C(C)(C)C)cc2)c1,-4.88
10,CCOc1ccccc1Nc1nc(N)nc(CN2CCCCC2C)n1 (stereo not shown),-50
11,CCOC(=O)Cc1csc(NC(=O)CSc2nnc(-c3cccnc3)n2Cc2ccco2)n1,-30.5
12,O=C(COC(=O)c1cc(-c2ccncc2)nc2ccccc12)Nc1ccc2c(c1)OCO2,2.21
13,C[C@H]1CCC(=O)N([C@H](CSc2ccc(Br)cc2)Cc2ccccc2)CC1,7.31
14,Nc1nc(SCC(=O)Nc2ccc(Oc3ccccc3)cc2)n[nH]1,-4.09
15,COc1ccc(N2CCN(C(=O)c3ccc(Br)o3)CC2)cc1,-17
16,c1ccc(Cc2noc(CN3CCN(C4CCc5ccccc5C4)CC3)n2)cc1 (stereo not shown),-81.2
17,O=C(c1ccc(Cl)c([N+](=O)[O-])c1)N1CCN(S(=O)(=O)c2ccc(Cl)cc2)CC1,-11.3
18,Cc1ccc(-c2cc(-c3ccc(C)cc3)[n+](-c3ccccc3)c(-c3ccc(C)cc3)c2)cc1.[O-][Cl+3]([O-])([O-])[O-],-80.2
19,COc1ccc(-c2n[nH]c(=S)n2-c2ccc(C)cc2)cc1,8.3
20,COc1ccccc1N1CCN(C(=O)CCNC(=O)Cn2ccc3ccccc3c2=O)CC1,2.62
21,OCCC1CN(Cc2cnn(-c3ccc(F)cc3)c2)CCN1Cc1ccsc1 (stereo not shown),-65.7
22,CC(CCc1ccco1)NC(=O)c1cc2c(-c3ccccc3F)nn(C)c2s1 (stereo not shown),-5.86

row,SMILES,"hERG current change (%, negative = inhibition) at 10uM [%]"
1,Cc1nn(C(C)C)c(C)c1CN1CCC(C(=O)Nc2cccc(-c3cccc(F)c3)c2)CC1,-67.8
2,CCCCN(C)C(=O)C1CCN(Cc2cccc(OCc3ccccc3)c2)CC1.O=C(O)C(=O)O,-67.7
3,CCN(C(=O)c1cc2c(=O)n3cccc(C)c3nc2n1CCCOC)C1CCCCC1,-44.1
4,COC(=O)C1(C)NC(c2ccc(Cl)cc2)C2C(=O)N(c3ccccc3)C(=O)C21 (stereo not shown),-3.27
5,CC(C)c1nc(N2CCN(C(=O)c3ccccc3)CC2)c(C#N)c2c1COC(C)(C)C2,-40.8
6,CCCn1c(C(CO)Nc2nc(C)cs2)nc2ccccc21 (stereo not shown),-5.83
7,COc1cc(/C=N\NC(=O)c2ccc(C)nc2)ccc1OC(=O)c1ccc2c(c1)OCO2,-7.08
8,COc1ccccc1C(=O)C1CCCN(Cc2ccc(Oc3ncccn3)cc2)C1 (stereo not shown),-40.6
9,CN=C1S/C(=C\c2ccc(Cl)cc2)C(=O)N1C,27
10,NS(=O)(=O)c1ccc(CCNC(=O)CN2CCN(c3ccc(F)cc3)CC2)cc1,-18.7
11,COCCCNC(=O)CCc1nc2cccnc2n1Cc1ccccc1,-29.8
12,Cc1nc2ccc([N+](=O)[O-])cc2c(=O)n1Cc1ccc(Br)cc1,7.76
13,O=C(Cn1[nH]c(=O)c2ccccc2c1=O)OCC(=O)N(Cc1ccccc1)Cc1ccccc1,4.4
14,Cc1cc(C)n2nc(SCC(=O)NC3CCCCC3)nc2n1,1.68
15,CCOC(=O)c1c(C)n(CC(O)CN(CC)CC)c2cc(Br)c(OC)cc12.Cl (stereo not shown),-26.9
16,O=C(NCc1n[nH]c(=S)n1-c1cccc(C(F)(F)F)c1)c1ccc(S(=O)(=O)N2CCCCC2)cc1,16.5
17,CCOC(=O)C(Cc1ccccc1)C(=O)Nc1cccc2ccccc12 (stereo not shown),-11.8
18,O=C(O)c1ccccc1C1Nc2ccccc2C(=O)N1CCCN1CCOCC1 (stereo not shown),18.4
19,C/C(=N\NC(=O)COc1ccccc1[N+](=O)[O-])c1cccs1,10.3
20,OCC[C@H]1C[C@H](O)[C@@H](O)[C@@]2(CCCO2)O1,20.1
21,Cc1nnc2ccc(N3CCN(c4cccc(C(F)(F)F)c4)CC3)nn12,-61.8
22,O=C(CCn1c(=O)oc2ccccc21)NCCN1CCOCC1,-2.83
